The supplement of paper PMC11732987, “Enantioselective OTUD7B fragment discovery through chemoproteomics screening and high-throughput optimisation” (Communications Chemistry, 2025)

How the values were obtained:
Assay in all cases: log2 ratio of Biotin-Ahx-Ub-VS probe labelling (fragment/DMSO); higher = less target engagement (more negative = stronger competition), active = hit call of the paper (q ≤ 0.05, log2 ratio ≤ -1)
Settings in all cases: compound concentration: 200 uM; treatment time: 3 h
USP34 = USP34 (UniProt Q70CQ2)
Outline: (§1)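 Triplicate samples of HEK293T lysate, 495 µg each, received fragment at 200 µM or vehicle for 3 h, followed by Biotin-Ahx-Ub-VS (0.5 µM final) for 1 h. After NeutrAvidin enrichment of labelled DUBs and LysC/trypsin digestion, peptides were run by diaPASEF LC-MS/MS. The values are average log2 fragment/vehicle ratios from global-median-normalised Spectronaut label-free quantities, tested by unpaired t-test on proteins having ≥2 unique peptides.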

USP36 = biological target: T1, USP36 (UniProt Q9P275)
T1 sequence (whole entry): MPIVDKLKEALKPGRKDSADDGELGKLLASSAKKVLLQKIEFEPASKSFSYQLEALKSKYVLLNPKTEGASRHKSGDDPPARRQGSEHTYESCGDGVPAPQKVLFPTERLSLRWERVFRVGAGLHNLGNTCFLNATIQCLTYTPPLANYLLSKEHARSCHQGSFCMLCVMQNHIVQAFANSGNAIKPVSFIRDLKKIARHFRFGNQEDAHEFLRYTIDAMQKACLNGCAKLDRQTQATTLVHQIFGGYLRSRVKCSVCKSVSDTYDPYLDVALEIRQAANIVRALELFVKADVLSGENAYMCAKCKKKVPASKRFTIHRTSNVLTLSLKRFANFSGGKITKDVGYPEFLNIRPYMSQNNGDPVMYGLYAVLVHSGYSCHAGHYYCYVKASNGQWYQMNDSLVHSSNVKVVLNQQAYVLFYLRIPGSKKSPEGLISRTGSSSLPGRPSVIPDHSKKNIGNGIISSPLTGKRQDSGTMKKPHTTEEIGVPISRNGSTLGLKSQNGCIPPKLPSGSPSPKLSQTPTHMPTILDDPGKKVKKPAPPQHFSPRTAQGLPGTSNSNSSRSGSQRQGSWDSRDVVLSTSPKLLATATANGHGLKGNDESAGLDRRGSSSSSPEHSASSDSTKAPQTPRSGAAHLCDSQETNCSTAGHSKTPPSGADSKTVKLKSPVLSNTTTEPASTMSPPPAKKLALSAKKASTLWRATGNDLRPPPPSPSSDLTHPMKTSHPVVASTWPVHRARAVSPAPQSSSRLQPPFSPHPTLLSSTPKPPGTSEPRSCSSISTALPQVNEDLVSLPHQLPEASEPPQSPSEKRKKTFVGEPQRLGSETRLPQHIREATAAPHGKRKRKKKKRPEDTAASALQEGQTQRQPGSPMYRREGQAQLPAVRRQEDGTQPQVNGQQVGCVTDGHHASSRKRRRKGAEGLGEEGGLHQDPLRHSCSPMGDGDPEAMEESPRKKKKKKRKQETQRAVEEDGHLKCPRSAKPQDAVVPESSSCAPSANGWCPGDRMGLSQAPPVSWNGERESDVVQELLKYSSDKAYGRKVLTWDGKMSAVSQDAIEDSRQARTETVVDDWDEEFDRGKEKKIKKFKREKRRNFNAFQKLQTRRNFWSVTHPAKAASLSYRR
Outline: as §1

USP38 = biological target: T2, USP38 (UniProt Q8NB14)
T2 sequence (whole entry): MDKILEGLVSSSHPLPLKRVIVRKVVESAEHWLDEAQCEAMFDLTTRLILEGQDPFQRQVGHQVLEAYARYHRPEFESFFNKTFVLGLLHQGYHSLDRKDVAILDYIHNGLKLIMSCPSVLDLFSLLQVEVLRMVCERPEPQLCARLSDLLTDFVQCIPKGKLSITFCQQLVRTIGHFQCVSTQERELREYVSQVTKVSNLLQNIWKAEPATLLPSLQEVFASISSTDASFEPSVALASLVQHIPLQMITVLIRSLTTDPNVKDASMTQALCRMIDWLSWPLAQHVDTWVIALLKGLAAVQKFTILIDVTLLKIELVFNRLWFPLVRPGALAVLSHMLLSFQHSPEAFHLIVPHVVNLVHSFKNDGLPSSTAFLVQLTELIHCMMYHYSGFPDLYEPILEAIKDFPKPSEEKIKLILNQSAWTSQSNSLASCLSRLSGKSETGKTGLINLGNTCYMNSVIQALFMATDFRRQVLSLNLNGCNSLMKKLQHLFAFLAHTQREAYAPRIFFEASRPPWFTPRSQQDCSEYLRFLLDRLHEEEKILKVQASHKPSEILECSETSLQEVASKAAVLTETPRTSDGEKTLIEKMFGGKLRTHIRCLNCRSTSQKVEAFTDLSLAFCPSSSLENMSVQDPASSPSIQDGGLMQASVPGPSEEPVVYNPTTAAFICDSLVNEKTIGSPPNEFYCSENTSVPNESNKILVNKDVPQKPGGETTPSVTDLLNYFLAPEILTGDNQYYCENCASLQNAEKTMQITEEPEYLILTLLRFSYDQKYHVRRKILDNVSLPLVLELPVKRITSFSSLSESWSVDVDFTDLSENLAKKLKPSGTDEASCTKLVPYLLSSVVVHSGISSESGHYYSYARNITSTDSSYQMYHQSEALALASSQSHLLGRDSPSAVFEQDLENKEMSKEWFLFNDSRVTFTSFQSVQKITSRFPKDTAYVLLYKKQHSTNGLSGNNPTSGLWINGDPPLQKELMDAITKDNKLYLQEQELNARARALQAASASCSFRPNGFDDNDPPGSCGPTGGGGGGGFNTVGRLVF
Outline: as §1

USP39 = biological target: T3, USP39 (UniProt Q53GS9)
T3 sequence (whole entry): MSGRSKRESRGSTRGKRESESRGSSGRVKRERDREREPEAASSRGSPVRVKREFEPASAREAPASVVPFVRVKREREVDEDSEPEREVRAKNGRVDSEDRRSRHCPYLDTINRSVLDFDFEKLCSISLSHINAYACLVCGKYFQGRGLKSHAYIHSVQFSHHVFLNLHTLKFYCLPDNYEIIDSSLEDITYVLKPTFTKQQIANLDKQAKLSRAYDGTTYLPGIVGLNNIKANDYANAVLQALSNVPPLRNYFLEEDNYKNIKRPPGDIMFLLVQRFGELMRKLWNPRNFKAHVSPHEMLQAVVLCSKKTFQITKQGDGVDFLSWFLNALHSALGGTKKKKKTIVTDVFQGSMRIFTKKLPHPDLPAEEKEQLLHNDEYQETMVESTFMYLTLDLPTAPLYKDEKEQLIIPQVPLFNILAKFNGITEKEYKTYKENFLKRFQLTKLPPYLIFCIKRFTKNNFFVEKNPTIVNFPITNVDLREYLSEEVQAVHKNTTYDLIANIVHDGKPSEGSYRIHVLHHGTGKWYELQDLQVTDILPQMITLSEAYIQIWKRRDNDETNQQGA
Outline: as §1

USP4 = biological target: T4, USP4 (UniProt Q13107)
T4 sequence (whole entry): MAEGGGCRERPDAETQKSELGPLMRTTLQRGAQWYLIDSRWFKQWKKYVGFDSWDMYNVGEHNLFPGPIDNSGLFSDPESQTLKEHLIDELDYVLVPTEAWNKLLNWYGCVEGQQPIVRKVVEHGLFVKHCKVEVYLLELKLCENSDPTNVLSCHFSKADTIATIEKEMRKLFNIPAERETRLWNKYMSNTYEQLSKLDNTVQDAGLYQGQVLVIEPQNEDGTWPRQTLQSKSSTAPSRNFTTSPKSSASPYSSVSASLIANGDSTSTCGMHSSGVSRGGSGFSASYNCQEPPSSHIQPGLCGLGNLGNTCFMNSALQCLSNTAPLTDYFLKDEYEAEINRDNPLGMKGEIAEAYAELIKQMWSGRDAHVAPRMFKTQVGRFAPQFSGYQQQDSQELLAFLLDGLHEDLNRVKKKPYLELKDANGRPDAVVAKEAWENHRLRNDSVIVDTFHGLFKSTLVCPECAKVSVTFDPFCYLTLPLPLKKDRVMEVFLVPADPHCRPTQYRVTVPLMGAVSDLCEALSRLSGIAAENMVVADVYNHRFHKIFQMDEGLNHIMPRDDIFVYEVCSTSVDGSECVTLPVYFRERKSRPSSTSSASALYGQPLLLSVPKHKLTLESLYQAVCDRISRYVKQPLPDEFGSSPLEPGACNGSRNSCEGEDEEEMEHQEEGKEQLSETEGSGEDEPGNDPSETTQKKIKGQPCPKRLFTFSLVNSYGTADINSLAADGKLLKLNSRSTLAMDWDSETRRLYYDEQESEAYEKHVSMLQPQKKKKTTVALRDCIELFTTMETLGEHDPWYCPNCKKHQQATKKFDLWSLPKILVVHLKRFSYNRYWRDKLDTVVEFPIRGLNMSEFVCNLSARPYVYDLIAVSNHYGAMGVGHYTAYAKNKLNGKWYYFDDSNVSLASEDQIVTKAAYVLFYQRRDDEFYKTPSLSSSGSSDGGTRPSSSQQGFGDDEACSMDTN
Outline: as §1

Measured: log2 ratio of Biotin-Ahx-Ub-VS probe labelling

Sequence of USP34 (Q70CQ2 whole entry, the tested form may be a part): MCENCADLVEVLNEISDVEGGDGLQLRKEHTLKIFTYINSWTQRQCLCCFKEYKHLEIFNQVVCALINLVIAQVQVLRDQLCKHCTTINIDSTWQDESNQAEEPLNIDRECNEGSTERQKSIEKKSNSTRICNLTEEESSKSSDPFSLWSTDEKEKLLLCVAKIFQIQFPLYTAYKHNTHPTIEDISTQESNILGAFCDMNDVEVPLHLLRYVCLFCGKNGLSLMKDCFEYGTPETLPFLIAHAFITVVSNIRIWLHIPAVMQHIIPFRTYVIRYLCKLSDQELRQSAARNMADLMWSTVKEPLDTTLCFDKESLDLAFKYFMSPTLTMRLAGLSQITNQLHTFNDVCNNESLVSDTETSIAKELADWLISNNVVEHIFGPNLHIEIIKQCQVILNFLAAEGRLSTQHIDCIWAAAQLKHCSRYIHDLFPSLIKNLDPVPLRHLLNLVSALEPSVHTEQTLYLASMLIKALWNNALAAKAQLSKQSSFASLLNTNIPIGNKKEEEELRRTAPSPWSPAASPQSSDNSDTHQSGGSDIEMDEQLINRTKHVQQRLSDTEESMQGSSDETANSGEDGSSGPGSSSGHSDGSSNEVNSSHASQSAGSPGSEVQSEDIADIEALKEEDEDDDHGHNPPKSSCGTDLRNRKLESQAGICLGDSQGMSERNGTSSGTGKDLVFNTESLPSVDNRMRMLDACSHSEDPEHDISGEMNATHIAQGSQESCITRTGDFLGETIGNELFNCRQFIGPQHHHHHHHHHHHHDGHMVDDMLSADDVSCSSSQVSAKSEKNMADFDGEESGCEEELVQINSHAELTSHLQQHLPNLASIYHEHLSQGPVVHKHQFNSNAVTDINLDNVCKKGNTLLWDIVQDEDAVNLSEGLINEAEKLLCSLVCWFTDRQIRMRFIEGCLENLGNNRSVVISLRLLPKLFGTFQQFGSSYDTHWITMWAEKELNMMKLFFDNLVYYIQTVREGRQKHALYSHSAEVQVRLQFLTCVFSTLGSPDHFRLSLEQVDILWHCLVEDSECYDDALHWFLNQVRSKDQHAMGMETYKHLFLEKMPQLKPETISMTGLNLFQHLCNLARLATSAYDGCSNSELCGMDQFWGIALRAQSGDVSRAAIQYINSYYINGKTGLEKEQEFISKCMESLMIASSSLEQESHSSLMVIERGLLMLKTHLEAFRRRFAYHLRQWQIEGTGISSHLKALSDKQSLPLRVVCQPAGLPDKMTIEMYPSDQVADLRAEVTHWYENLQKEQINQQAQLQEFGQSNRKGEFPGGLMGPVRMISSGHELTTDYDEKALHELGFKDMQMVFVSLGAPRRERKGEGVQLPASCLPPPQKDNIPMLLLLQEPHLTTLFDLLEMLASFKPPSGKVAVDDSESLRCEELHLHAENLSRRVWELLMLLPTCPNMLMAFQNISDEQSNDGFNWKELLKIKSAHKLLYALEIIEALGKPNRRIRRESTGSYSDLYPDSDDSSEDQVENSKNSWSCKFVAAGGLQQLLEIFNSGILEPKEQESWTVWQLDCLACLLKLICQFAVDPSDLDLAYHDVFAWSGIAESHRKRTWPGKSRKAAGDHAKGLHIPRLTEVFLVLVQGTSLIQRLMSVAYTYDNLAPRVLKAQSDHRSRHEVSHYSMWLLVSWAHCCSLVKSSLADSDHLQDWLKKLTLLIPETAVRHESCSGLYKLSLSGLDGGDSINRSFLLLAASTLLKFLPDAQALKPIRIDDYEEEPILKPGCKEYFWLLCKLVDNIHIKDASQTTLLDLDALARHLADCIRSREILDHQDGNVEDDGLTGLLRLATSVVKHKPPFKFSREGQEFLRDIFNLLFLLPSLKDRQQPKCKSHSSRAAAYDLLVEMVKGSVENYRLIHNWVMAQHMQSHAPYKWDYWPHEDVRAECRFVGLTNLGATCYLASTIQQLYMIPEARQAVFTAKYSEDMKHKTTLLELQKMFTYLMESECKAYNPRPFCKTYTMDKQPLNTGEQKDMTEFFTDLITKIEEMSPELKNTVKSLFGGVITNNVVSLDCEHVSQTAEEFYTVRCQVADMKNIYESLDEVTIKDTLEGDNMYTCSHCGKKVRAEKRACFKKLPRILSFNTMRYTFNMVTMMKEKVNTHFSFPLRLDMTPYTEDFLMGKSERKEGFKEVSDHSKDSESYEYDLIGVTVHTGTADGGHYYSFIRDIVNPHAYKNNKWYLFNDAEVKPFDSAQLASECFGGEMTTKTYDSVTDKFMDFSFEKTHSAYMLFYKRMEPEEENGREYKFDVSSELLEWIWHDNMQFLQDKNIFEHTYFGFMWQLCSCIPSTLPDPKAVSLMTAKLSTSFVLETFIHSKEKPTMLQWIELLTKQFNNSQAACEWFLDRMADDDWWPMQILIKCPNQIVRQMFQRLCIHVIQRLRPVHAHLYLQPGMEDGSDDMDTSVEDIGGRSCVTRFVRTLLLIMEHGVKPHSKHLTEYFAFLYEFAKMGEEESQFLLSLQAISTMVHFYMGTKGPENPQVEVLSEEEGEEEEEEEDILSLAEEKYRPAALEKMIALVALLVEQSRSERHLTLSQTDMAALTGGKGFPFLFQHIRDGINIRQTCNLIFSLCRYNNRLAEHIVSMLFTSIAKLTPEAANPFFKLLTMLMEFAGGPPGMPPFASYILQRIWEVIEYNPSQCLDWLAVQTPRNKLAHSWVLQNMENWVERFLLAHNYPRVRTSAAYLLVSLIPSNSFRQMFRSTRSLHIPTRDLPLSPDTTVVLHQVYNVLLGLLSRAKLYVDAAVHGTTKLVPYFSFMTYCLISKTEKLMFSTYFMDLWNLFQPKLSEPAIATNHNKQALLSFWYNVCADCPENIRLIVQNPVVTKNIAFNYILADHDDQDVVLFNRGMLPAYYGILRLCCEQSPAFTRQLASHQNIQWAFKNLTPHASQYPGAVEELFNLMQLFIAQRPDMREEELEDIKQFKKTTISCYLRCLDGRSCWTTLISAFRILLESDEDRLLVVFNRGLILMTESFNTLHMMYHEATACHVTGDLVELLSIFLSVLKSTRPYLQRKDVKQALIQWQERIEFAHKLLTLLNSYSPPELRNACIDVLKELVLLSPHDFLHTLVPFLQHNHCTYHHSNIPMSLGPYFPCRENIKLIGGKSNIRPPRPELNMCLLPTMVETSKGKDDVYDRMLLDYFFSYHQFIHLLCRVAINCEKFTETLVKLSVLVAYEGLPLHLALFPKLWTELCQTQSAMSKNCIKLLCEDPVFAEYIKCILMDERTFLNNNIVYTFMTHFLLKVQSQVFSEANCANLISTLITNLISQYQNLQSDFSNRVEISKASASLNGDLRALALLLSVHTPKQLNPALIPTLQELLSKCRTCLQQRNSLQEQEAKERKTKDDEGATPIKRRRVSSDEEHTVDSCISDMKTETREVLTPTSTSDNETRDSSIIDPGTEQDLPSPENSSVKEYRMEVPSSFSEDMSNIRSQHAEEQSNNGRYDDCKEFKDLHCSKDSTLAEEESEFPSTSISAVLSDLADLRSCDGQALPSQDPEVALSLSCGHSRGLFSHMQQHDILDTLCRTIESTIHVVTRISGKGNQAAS

COc1ccc(Cl)cc1NC(=O)CCl
inactive: USP34 -0.301 | USP36 -0.44 | USP38 -0.283 | USP39 0.264 | USP4 -0.469
